PubChem BioAssay AID1037 (National Center for Advancing Translational Sciences (NCATS), 2008)
The source made the active and inactive calls. Calls follow the shape of the full dose curve.

Test: NSCLC 2 Cell Viability Secondary Assay for qHTS Assay for Epigenetic Modulators
Conditions: NSCLC 2 viability, MTS absorbance, 4 days
Excerpt: NIH Molecular Libraries Screening Centers Network [MLSCN] NIH Chemical Genomics Center [NCGC] MLSCN Grant: 1 X01 MH079860-01 Assay Provider: Elisabeth D. Martinez, University of Texas SW Medical Center NCGC Assay Overview: This secondary assay characterizes selected actives identified in the qHTS of the Locus Derepression (LDR) assay (PubChem AID 597). The LDR assay detects the derepression of a GFP reporter that is stably integrated in a region of the genome of murine c127i mammary cells that is presumably silenced. Compounds that cause derepression of the locus to express GFP are identified by enumerating GFP positive cells using a laser-scanning microplate cytometer. Selected LDR actives were assayed for killing of NSCLC 2, a patient-derived nonsmall cell lung carcinoma line. Known epigenetic drugs, like histone deacetylase inhibitors, can block cancer cell growth. NSCLC 2 cell viability was measured using Cell Titer 96 AQueous One (Promega), an assay which detects the ability of metabolically active cells to reduce a tetrazolium salt substrate (MTS), into a soluble formazan product that can be measured by colorimetry.
NCGC Assay Protocol Summary NSCLC 2 cells were plated in 96-well flat bottom tissue culture dishes (Corning) and grown overnight at 37 C and 5% CO2, then treated with compounds, incubated 4 days, and assayed for viability using the Cell Titer 96 AQueous One kit (Promega) according to the manufacturer's protocol. Absorbance at 490 nm and 650 nm (reference) was measured by a Spectra Max (Molecular Devices). Data were normalized to the untreated control (100% viability). Each cell line was tested in one or two independent assays, each containing 4 or 8 replicates. For further details, see R.L. Johnson, W. Huang, A. Jadhav, C.P. Austin, J. Inglese, E.D. Martinez, A Quantitative High-Throughput Screen Identifies Potential Epigenetic Modulators of Gene Expression, Analytical Biochemistry (2007), doi: 10.1016/j.ab.2007.12.028

| Structure (SMILES) | outcome | Potency |
| --- | --- | --- |
| O=C(CSc1cccc2cccnc12)N1CCCC1 | inactive |  |
| O=Nc1ccc(O)c2ncccc12 |  | 1000 nM (active) |
| CN1C(=S)SC(c2ccccc2)N(C)C1c1ccccc1 (stereo not drawn) | inactive |  |
| CC(C)C(=O)NC(c1ccco1)c1ccc2cccnc2c1O (stereo not drawn) |  | 800 nM (active) |
| O=C(CSc1cccc2cccnc12)NCc1ccccc1 | inactive |  |
| CC(/C=C/C(=O)NO)=C\[C@@H](C)C(=O)c1ccc(N(C)C)cc1 |  | 40 nM (active) |
| CC(C)C(=O)NC(c1ccco1)c1cc([N+](=O)[O-])c2cccnc2c1O (stereo not drawn) |  | 6000 nM (active) |
| CC(C)C(=O)NC(c1ccc(N(C)C)cc1)c1ccc2cccnc2c1O (stereo not drawn) |  | 200 nM (active) |
